# Assay outcomes (PubChem BioAssay)
# This is one part of a sample in which hits are shown more often than they occur.
# GCN5L2 inh: inhibitors of human GCN5L2 histone acetyltransferase; Q92830; GCN5L2 HAT assay, ThioGlo1 CoA-SH fluorescence; Potency, µM (doses to about 58.9 µM), inactives show top-dose activity change, negative = inhibition, actives largely listed as inhibitors; 0.21% of 390,000 active
#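 qHTS, 1536-well. 20nM enzyme, pH 7.5 HEPES/EDTA/Tween-20 buffer; 15 min compound preinc., RT. Start: 75uM H3(1-25), 70uM AcCoA, 50uM ThioGlo1. Read Ex340/Em540 at t=0 (autofluorescence flag) and t=20 min.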
# TDP1 inh: inhibitors of human tyrosyl-DNA phosphodiesterase TDP1; 0.28% of 350,000 active; Potency, µM (titrated, usually from 130 µM), without a hit: at the top dose activity change, negative = inhibition, actives largely listed as inhibitors; recombinant TDP1, AlphaScreen DNA substrate cleavage; Q9NUW8; AID 485290; further: nearly all actives have a fitted effect of over 40% in size
#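 Here, a 5' biotin and 3' phosphotyrosine-FITC DNA oligonucleotide reports Tdp1 activity: intact substrate bridges AlphaScreen beads, while cleavage leaves a 3' phosphate and drops signal. All incubations at room temperature.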
# RECQ1 inh: blocks DNA unwinding by human RECQ1. P46063. RECQ1 DNA unwinding, red fluorescence kinetic read. Potency, µM (highest dose often 57.3 µM), for inactives: top-dose activity, negative = inhibition, most hits filed as inhibitors. 0.54% of 240,000 active. AID 2549;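 further: plate controls were vehicle for no effect and no enzyme for full effect; nearly all actives have a fitted effect of over 30% in size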
#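 50 nM RECQ1T1 preincubated 15 min with compound in Tris pH 8.0 buffer with MgCl2, DTT, Tween-20 and 2.5 ug/ml poly(dI-dC); started with 200 nM TAMRA/BHQ-2 forked duplex and 2 mM ATP. Unwinding read as fluorescence (525/598 nm), two reads 2 h apart.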
# BLM helicase inh: Bloom syndrome helicase (human) inhibition. Potency, µM (top dose mostly 56.1 µM), for the others: at the highest dose activity change, negative = inhibition, usual class: inhibitors. 0.2% of 350,000 active. recombinant BLM DNA unwinding, fluorescence dequenching. AID 2528. P54132;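 further: plate controls were vehicle for no effect and no enzyme for full effect; nearly all actives have a fitted effect of over 35% in size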
# APEX1 inh: APE1 (human) endonuclease inhibition; P27695; recombinant APE1, TAMRA/BHQ-2 abasic DNA cleavage fluorescence; 0.35% of 350,000 active; Potency, µM (titrated, usually from 65.8 µM), without a hit: at the highest dose activity change, negative = inhibition, hits mostly inhibitors;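 further: plate controls were vehicle for no effect and reference inhibitor for full effect; nearly all actives have a fitted effect of over 55% in size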
# Target sequence (P27695 whole entry, looked up): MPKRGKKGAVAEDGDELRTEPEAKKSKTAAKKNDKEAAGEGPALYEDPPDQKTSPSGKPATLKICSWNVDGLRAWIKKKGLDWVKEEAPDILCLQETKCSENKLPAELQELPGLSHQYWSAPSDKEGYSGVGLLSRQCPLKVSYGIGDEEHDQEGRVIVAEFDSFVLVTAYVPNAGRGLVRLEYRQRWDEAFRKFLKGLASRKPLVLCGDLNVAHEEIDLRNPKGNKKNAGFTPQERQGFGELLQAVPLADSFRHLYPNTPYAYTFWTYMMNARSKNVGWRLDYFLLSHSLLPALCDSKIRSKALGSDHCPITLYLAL
#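 APE1 at 0.75 nM preincubated 15 min at room temperature with compound. Reaction then started with 50 nM double-stranded THF-abasic substrate labelled with TAMRA/BHQ-2, and 525/598 nm fluorescence read kinetically. Activity taken as third-minus-first read difference, normalized to DMSO and NSC13755 controls.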
# JMJD2E inh: inhibitors of human JMJD2E histone demethylase. Potency, µM (highest dose often 57.1 µM), for inactives: top-dose activity change, negative = inhibition, usual class: inhibitors. JMJD2E catalytic domain, FDH-coupled NADH fluorescence (FDH is formaldehyde dehydrogenase). 1.6% of 230,000 active. AID 2147; active means well fitted inhibition curve with a large enough effect, not every such curve was filed as active; inconclusive means small, poorly fitted or top-dose-only effect, or another doubt; inactive means no such curve, though single readings can be large or run the other way;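 further: 0% = wells with enzyme and -100% = buffer wells without enzyme; nearly all actives have a fitted effect of over 50% in size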
# An asterisk follows results filed as active; i = inactive; ? = inconclusive; . = no result given; ! = a repeat was not active; [ ] = dose if it differs, or a comment. Unless noted, the call rests on the fitted dose curve; in most records, active means well fitted curve in the direction sought with a large enough effect; inconclusive means small, poorly fitted or top-dose-only effect, or another doubt; inactive means no such curve, though single readings can be large; an effect the other way counts as inactive or inconclusive. Unless noted, on the % scale 0 is the no-effect control and ±100 the full control effect; potency means the concentration at half of the fitted maximal effect.
SMILES,GCN5L2 inh,TDP1 inh,RECQ1 inh,BLM helicase inh,APEX1 inh,JMJD2E inh
CC1(C)C=C2C(=NN(c3ccccc3)C(N)=C2C#N)CO1,-1%,.,.,18µM*,5%,.
Cc1c(C(=O)NCc2ccc3c(c2)OCO3)oc2ccc(S(=O)(=O)N3CCCC3)cc12,-2%,7%,-19%,-9%,-5%,35µM*
Cc1cc2c(N=O)c(NO)ccc2[nH]1,-2%,7%,i,-5%,-5%,11µM*
Nc1cccc(S(=O)(=O)N2CCN(S(=O)(=O)c3c(F)cccc3F)CC2)c1,.,1%,.,.,.,.
O=c1cc(-c2cccc(O)c2)oc2c(O)c(O)ccc12,.,-6%[56.1 µM],4.5µM*,-1%,?,7.9µM*
CCNc1ncc2nc(-c3cccc(C#N)c3)c(=O)n(CCC#N)c2n1,-9%,.,-8%,-6%,0%,.
Nc1c(/C=C2/C=CC(=O)C(O)=C2)c(=O)nc2sc(CC(=O)N3CCCC3)nn12,-21%,?,.,-19%,11µM*,.
CCc1ccc(-n2c(C)cc(/C=N/NC(=O)OC)c2C)cc1,2%,1%,4%,-3%,16%,10µM*
Cc1ccc(NC(=O)C(c2ccccc2)N2Cc3ccccc3C2=O)cc1Cl (stereo unspecified),-8%,5%,.,-8%,.,.
O=c1oc2ccccc2nc1/C=C(O)/C=C\c1ccccc1,1%,6%,-10%,-3%,2%,20µM*
[O-][n+]1c2ccccc2[n+]([O-])c2cc(O)ccc21,0%,.,.,-30%,19µM*,.
O=C(C[n+]1ccc(C(=O)N/N=C/c2ccc(O)cc2)cc1)c1ccccc1,-17%,6%,-15%,?,-7%,?
COc1ccc(C2=CC(c3ccc(F)cc3)n3ncc(C(=O)Nc4ccc(C)cc4)c3N2)cc1 (stereo unspecified),1%,8%,.,-2%,.,.
COc1cc2ccc(=O)oc2cc1OCC(O)C(C)(C)O (stereo unspecified),-30%,.,-6%,-1%,?,?
Oc1ccc2ccccc2c1CN1CCN(c2ccccc2)CC1,1%,5%,i,-3%,21%,?
COc1cccc(C#Cc2c(C=O)n(C)c3ccccc23)c1,-2%,18µM*,.,.,5%,.
CC(Sc1nc2c(c(=O)[nH]1)CCCC2)C(=O)Nc1ccc(Br)cn1 (stereo unspecified),-3%,40µM*,.,-7%,12%,.
O=S(=O)(Nc1cc(Sc2ncn[nH]2)c(O)c2ccccc12)c1ccccc1,22µM*,11%,-7%,28µM*,3%,13µM*
Cc1cccn2c(=O)c3cc(C(=O)NCc4ccco4)c(=N)n(C4CCCCC4)c3nc12,-4%,.,.,47%,17µM*,.
Oc1c(CN2CCCCC2)cc(COCc2ccccc2)c2cccnc12,-6%,-3%,-2%,-7%,7%,-3%
COc1cc(/C=C2\SC(=S)N(C(C(=O)O)c3ccccc3)C2=O)ccc1O (stereo unspecified),-8%,4%,22µM*,-8%,-11%,-5%
CN(Cc1ccccc1)c1nc2c(S(=O)(=O)c3cccc(Cl)c3)nnn2c2ccsc12,-4%,3%,.,1%,.,.
CCC1=NN2C(=N)/C(=C/c3cc(C)n(Cc4ccccc4)c3C)C(=O)N=C2S1,-4%,6%,-20%,-9%,-5%,?
Oc1ccccc1/C=N/Nc1nccnc1Cl,-9%,8%,-14%,-5%,-3%,25µM*
Cn1cnc2c(=O)oc3ccc(S(=O)(=O)N4CCN(c5cccc(C(F)(F)F)c5)CC4)cc3c21,?,0%,.,1%,.,.
SMILES,GCN5L2 inh,TDP1 inh,RECQ1 inh,BLM helicase inh,APEX1 inh,JMJD2E inh
O=C(CSc1nc(-c2ccccc2)nc2ccc(F)cc12)Nc1ccc(C(=O)O)cc1,-26%,.,-2%,-18%,-9%,-9%
CCC(=O)N(CCC(c1ccccc1)c1ccco1)Cc1cccs1 (stereo unspecified),-11%,5%,-19%,-7%,-1%,-3%
N#Cc1c(-c2ccco2)nc(SCc2ccc(F)cc2)[nH]c1=O,-8%,4%,11%,-5%,2%,-4%
COc1ccc(-c2nc(C)c(CCNS(=O)(=O)c3cc(C)c(C)cc3C)s2)cc1,-9%,4%,.,-11%,.,.
O=C(NCC1CCCO1)C(=O)N/N=C/c1cc(Cl)ccc1O (stereo unspecified),-1%,.,-3%,4%,2%,13µM*
COc1cc(OC)cc(C2=Nn3c(nnc3-c3ccccc3OC)SC2)c1,.,1%,-22%,0%,0%,.
CS(=O)(=O)N1CCN(c2ccccc2NC(=O)c2ccc(Br)o2)CC1,32µM*,4%,-13%,-2%,-2%,5%
COc1ccc(CN(Cc2ccccc2)C(=O)c2ccc(OC)cc2O)cc1,.,-14%,.,.,.,.
Cc1ccc(NC(=S)NNC(=O)c2nn(C)c(C)c2Cl)cc1,-4%,9%,-8%,3%,1%,13µM*
